Hit rate of the full screen: of about 200,000 compounds, about 670 (0.34%) were called active. The sample holds actives, similar compounds and a random draw of the others, so the mix is not that of the screen. A number with no mark means an inactive call. Rule as the data show it: active = activation above about 22%; inactive = the rest.
biological target: Peroxisome proliferator-activated receptor gamma (Homo sapiens) (UniProt P37231); experiment: agonists of PPARg-SRC-2 recruitment, primary screen, biochemical, HTS (AID 1032); settings: PPARgamma LBD-SRC-2 recruitment, at 8 µM, active compounds read high;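 also: 0% = vehicle and 100% = reference agonist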
Sequence (P37231 whole entry, looked up, the tested form may be a part): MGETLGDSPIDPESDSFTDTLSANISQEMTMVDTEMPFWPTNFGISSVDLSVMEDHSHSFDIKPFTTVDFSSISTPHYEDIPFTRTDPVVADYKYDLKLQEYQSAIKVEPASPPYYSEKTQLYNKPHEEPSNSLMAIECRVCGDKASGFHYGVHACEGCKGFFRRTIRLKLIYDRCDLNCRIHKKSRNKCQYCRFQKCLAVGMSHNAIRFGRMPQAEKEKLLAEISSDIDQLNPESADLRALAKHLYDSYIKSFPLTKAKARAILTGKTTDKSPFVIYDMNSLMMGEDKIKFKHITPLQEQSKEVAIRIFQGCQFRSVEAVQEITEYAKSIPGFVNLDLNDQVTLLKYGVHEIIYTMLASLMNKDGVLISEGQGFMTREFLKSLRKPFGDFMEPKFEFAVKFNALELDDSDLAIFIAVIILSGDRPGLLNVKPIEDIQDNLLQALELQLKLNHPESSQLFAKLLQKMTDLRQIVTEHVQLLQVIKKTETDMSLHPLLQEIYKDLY

SMILES | activation
Cc1ccc(CNC(=O)CC2Sc3ccccc3NC2=O)cc1 (stereo unspecified) | 0.66%
COc1cc2c(cc1OC)C(C(C)C)=NC(C)(C)C2 | 4.08%
CCSc1ccccc1C(=O)Nc1ccc2c(c1)OCO2 | 2.54%
Oc1ccccc1N1CCN(C(=S)NCc2ccccc2)CC1 | 6.1%
O=C(CSc1c2c(nc3ccc(Cl)cc13)CCCC2)NCc1ccco1 | 30.9% (active)
CCC(C)(C)NC(=O)C(c1cccc(OC)c1OC)N(CC(C)C)C(=O)CCC(=O)Nc1cc(C)on1 (stereo unspecified) | 7.07%
COCC(=O)Nc1ccc(Br)cc1 | 0.8%
Cc1ccc(-c2csc(SCC(=O)Nc3cc(C)on3)n2)cc1 | -2.51%
O=C(Oc1cccc(O)c1)C1CCCCC1 | 1.13%
CCN(/N=C/c1ccc(N(C)C)cc1)c1nc2ccccc2[nH]1 | 23% (active)
Cc1nc2ccccc2n1CC(=O)N/N=C/c1cccnc1 | 2.27%
C/C(=N\Nc1ccc([N+](=O)[O-])cc1)c1ccc(-n2nncc2C(C)(C)C)cc1 | -9.74%
O=C1c2cccc(OCC(=O)N3N=C(c4cccs4)CC3c3ccc(F)cc3)c2CCN1Cc1ccccc1 (stereo unspecified) | 0.84%
CC(C(=O)N=Nc1c(O)n(C)c2ccc(Br)cc12)n1cnc2ccccc2c1=O (stereo unspecified) | 2.86%
COc1cc(C2C(C(=O)c3ccc(C)o3)=C(O)C(=O)N2Cc2cccnc2)ccc1O (stereo unspecified) | -1.47%
CCOc1ccc(CCNC(=O)CSc2cc(=O)n(C)c3ccc(Cl)cc23)cc1OCC | 18.7%
Cc1cc(C)c2c(c1)cc(C)c1nnc(SCC(=O)Nc3cc(C)on3)n12 | 26.5% (active)
c1ccc(CSc2ncnc3c2sc2nc(N4CCOCC4)c4c(c23)CCCC4)cc1 | 96% (active)
O=C(O)Cc1sc(-c2ccc(C(=O)O)cc2)nc1-c1ccccc1 | 10.9%
O=C(/C=C/c1ccc(Cl)cc1Cl)NCc1ccco1 | -0.42%
Cc1ccc(-c2nc(C)sc2CC(=O)OCC(=O)Nc2c(F)cccc2F)cc1 | 5.36%
O=c1c2ccccc2c(-c2ccccc2)nn1Cc1ccccc1 | -3.47%
COc1ccc(CSc2nc(N3CCOCC3)c3c(c2C#N)CC(C)(C)OC3)cc1 | -5.06%
Cc1cccc(OC(=O)c2sc3ncn(C)c(=O)c3c2C)c1 | -5.78%
Cc1ccccc1-c1n[nH]c(=S)n1C | 7.57%
Cc1ccc(-n2[nH]c(C)c(/C=N/N3C(=O)c4cccc5cccc(c45)C3=O)c2=O)cc1 | 6.04%
